The source of these data is PubChem BioAssay (NCI).

This is part of a sample that, as a whole, favours compounds with a hit. Of some 83,000 tested, about 20% had one in any assay.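 The endpoint reported here, percent growth, reads 100 for growth as untreated, 0 for no net growth and -100 for all cells dead.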 Values without a mark were called inactive. The source made the active and inactive calls. How the source made its calls: active means growth percent below 10; inactive means the rest.

Test systems include SK-MEL-2 melanoma; EKVX NSCLC; SN12C renal; UO-31 renal; ACHN renal; CAKI-1 renal; A498 renal; CCRF-CEM leukemia; MOLT-4 leukemia; SR leukemia; RPMI-8226 leukemia; OVCAR-8 ovarian; OVCAR-5 ovarian; OVCAR-4 ovarian; SK-OV-3 ovarian; IGROV1 ovarian; OVCAR-3 ovarian; HS 578T breast; NCI/ADR-RES ovarian; TK-10 renal.
What all share (test): NCI-60 one-dose screen, 48 h (100 = growth as untreated, 0 = no growth, -100 = all killed)
What all share (conditions): 10 µM unless noted

`CCOC(=O)c1c(N)sc2cc(O)ccc12`: the growth in the experiment on SK-MEL-2 melanoma is 110%; in the experiment on EKVX NSCLC it was 106%; in the experiment with SN12C renal, 101%; in the experiment on UO-31 renal, 83%; in the experiment with ACHN renal, 98.2%; in the experiment on CAKI-1 renal, 97.7%. Also, the growth with A498 renal was 104%; with CCRF-CEM leukemia it was 111%; in the experiment on MOLT-4 leukemia, 84.5%; in the experiment with SR leukemia, 93%; in the experiment with RPMI-8226 leukemia, 110%; in the experiment on OVCAR-8 ovarian, 100%. The growth was 100% in the experiment on OVCAR-5 ovarian; 108% with OVCAR-4 ovarian; 111% in the experiment with SK-OV-3 ovarian; 97.1% in the experiment with IGROV1 ovarian; 97.9% in the experiment with OVCAR-3 ovarian; 99.9% in the experiment with HS 578T breast. Also, the growth in the experiment on NCI/ADR-RES ovarian was 100%.
Consider `CC1=NN(c2cccc(Cl)c2)C(=O)/C1=C\C=C\c1ccccc1`, for which the growth was 74.6% with SK-MEL-2 melanoma; 87.1% with EKVX NSCLC; 0.408% (active) in the experiment on SN12C renal; 69.7% in the experiment with UO-31 renal; -51.3% (active) in the experiment with ACHN renal; 52.2% in the experiment with CAKI-1 renal. Also, the growth in the experiment on A498 renal is 110%; in the experiment with CCRF-CEM leukemia, 2.35% (active); in the experiment with MOLT-4 leukemia, 28.4%; in the experiment on SR leukemia it was 10.6%; with RPMI-8226 leukemia, 15.4%; with OVCAR-8 ovarian it was 0.373% (active). The growth in the experiment with OVCAR-5 ovarian is 144%; in the experiment with OVCAR-4 ovarian, -10.4% (active); with SK-OV-3 ovarian, 39.4%; in the experiment on IGROV1 ovarian, 45.5%; with OVCAR-3 ovarian, 104%; in the experiment on HS 578T breast it was 133%. For the same molecule, the growth with NCI/ADR-RES ovarian is -17.5% (active).
Turning to `Cc1ccc2c(c1)CC(O)CC1C(=O)N(CCO)CC(=O)N21` (configuration not stated), the growth is 86.2% in the experiment on SK-MEL-2 melanoma; 104% in the experiment with EKVX NSCLC; 100% with SN12C renal; 95.8% in the experiment with UO-31 renal; 88.6% in the experiment with TK-10 renal; 104% in the experiment with ACHN renal. Besides, the growth in the experiment with CAKI-1 renal was 92.6%; with CCRF-CEM leukemia it was 104%; with MOLT-4 leukemia, 92.2%; in the experiment with SR leukemia, 87.3%; in the experiment on RPMI-8226 leukemia, 98.8%; in the experiment with OVCAR-8 ovarian, 101%. Moreover, the growth is 101% in the experiment on OVCAR-5 ovarian; 113% in the experiment on OVCAR-4 ovarian; 103% in the experiment on SK-OV-3 ovarian; 112% in the experiment with IGROV1 ovarian; 115% in the experiment with OVCAR-3 ovarian; 103% in the experiment with HS 578T breast. For the same molecule, the growth with NCI/ADR-RES ovarian was 104%.
Regarding `Cc1ccccc1NC(=O)c1sc2nc3c(cc2c1N)CCCC3`, the growth in the experiment with SK-MEL-2 melanoma was 26.4%; with EKVX NSCLC, 45.8%; in the experiment with SN12C renal, 37.3%; in the experiment on UO-31 renal, 45.2%; in the experiment on ACHN renal it was 51.2%; with CAKI-1 renal, 51%. Moreover, the growth in the experiment with A498 renal was -3.82% (active); in the experiment with CCRF-CEM leukemia, 20.9%; in the experiment on MOLT-4 leukemia it was 27.4%; in the experiment on SR leukemia it was 14.3%; in the experiment on RPMI-8226 leukemia it was 21.3%; in the experiment with OVCAR-8 ovarian it was 29.7%. In addition, the growth is 81.6% with OVCAR-5 ovarian; 61.8% with OVCAR-4 ovarian; 25.1% in the experiment with SK-OV-3 ovarian; 57% in the experiment on IGROV1 ovarian; 11.3% with OVCAR-3 ovarian; 55.8% in the experiment with HS 578T breast. The growth in the experiment with NCI/ADR-RES ovarian was 26.5%.
`COc1cc(NC(=O)c2cncnc2Nc2ccc3c(ccn3Cc3cccc(F)c3)c2)cc(OC)c1`: the growth with SK-MEL-2 melanoma was 66.7%; in the experiment on EKVX NSCLC, 85.3%; in the experiment with SN12C renal it was 67.4%; in the experiment on UO-31 renal, 37.9%; in the experiment on ACHN renal, 54%; in the experiment on CAKI-1 renal it was 34.8%. The growth in the experiment on A498 renal was 24.3%; with CCRF-CEM leukemia, 26.4%; in the experiment on MOLT-4 leukemia, 19.8%; with SR leukemia, 19.7%; in the experiment with RPMI-8226 leukemia, 63.5%; with OVCAR-8 ovarian it was 65.8%. Also, the growth was 71.7% in the experiment with OVCAR-5 ovarian; 95.1% in the experiment with OVCAR-4 ovarian; 67% in the experiment with SK-OV-3 ovarian; 50.8% in the experiment on IGROV1 ovarian; 23% with OVCAR-3 ovarian; 51% in the experiment with HS 578T breast. The growth with NCI/ADR-RES ovarian was 42.1%.
Turning to `CCCN1C2CCC1/C(=C\c1ccc(OC)cc1)C(=O)/C2=C/c1ccc(OC)cc1`, the growth was 72.5% with SK-MEL-2 melanoma; 77.6% with EKVX NSCLC; 75% in the experiment with SN12C renal; 56.3% in the experiment with UO-31 renal; 81.6% in the experiment on ACHN renal; 74.4% in the experiment on CAKI-1 renal. Moreover, the growth with A498 renal is 80%; in the experiment with CCRF-CEM leukemia, 67.4%; in the experiment with MOLT-4 leukemia, 55%; in the experiment on SR leukemia, 45.4%; with RPMI-8226 leukemia it was 40.7%; in the experiment on OVCAR-8 ovarian, 72.6%. Also, the growth in the experiment on OVCAR-5 ovarian is 93.5%; with OVCAR-4 ovarian, 73.5%; in the experiment on SK-OV-3 ovarian, 79.4%; with IGROV1 ovarian it was 82.2%; with OVCAR-3 ovarian it was 81.8%; in the experiment on HS 578T breast it was 92%. Besides, in the experiment on NCI/ADR-RES ovarian, the growth was 77%.
In the case of `Cc1ccc2c(n1)C[C@H](C(C)(C)O)CC[C@H]2C`, the growth with SK-MEL-2 melanoma is 99.9%; with EKVX NSCLC it was 92.4%; in the experiment on SN12C renal, 98.4%; in the experiment on UO-31 renal, 90.6%; in the experiment on ACHN renal, 102%; in the experiment on CAKI-1 renal, 92.8%. The growth in the experiment on CCRF-CEM leukemia is 106%; in the experiment on MOLT-4 leukemia it was 103%; with SR leukemia it was 107%; in the experiment with RPMI-8226 leukemia, 110%; with OVCAR-8 ovarian it was 101%; in the experiment on OVCAR-5 ovarian it was 94.7%. Moreover, the growth in the experiment on OVCAR-4 ovarian was 99.6%; with SK-OV-3 ovarian it was 99.1%; in the experiment with IGROV1 ovarian it was 104%; with OVCAR-3 ovarian it was 113%; in the experiment on HS 578T breast it was 111%; in the experiment on NCI/ADR-RES ovarian, 104%.
